Source: PubChem (National Center for Advancing Translational Sciences (NCATS))
HT1080 IDH1KD tx – toxicity to HT-1080 IDH1 knockdown cells (counter line); HT-1080 IDH1 knockdown viability, ATP luminescence, 48 h; AID 686971; Potency, µM (titrated, usually from 46.1 µM), without a hit: at the top dose activity, negative = toxicity, usual class: cytotoxic; 360,000 compounds, 2% hits;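 note: potency is the fitted concentration of half-maximal effect; 0% = DMSO wells and -100% = cell-free medium wells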
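Knockdown cells (IDH1KD HT-1080) received compounds 2 h after plating at 750 cells/well and were kept 48 h at 37 °C in 5% FBS RPMI. A CellTiter-Glo luminescence read gave % activity for curve fitting.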
HT1080-NT tox – kills 2HG-producing HT-1080-NT fibrosarcoma cells; AID 686970; Potency, µM (titrated, usually from 46.1 µM), for the others: top-dose activity, negative = less viability, hits mostly cytotoxic; HT-1080-NT fibrosarcoma viability, CellTiter-Glo ATP luminescence, 48 h; 360,000 compounds, 1.6% hits;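 note: NT is the 2HG producing partner of a matched IDH1 knockdown line; potency is the fitted concentration of half-maximal effect; 0% = DMSO-treated cells and -100% = media-only wells without cells; nearly all actives have a fitted effect of over 55% in size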
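Toxicity toward the 2HG-producing NT line was scored as %Activity, normalised to DMSO and no-cell wells, from CellTiter-Glo luminescence after 48 hours' treatment.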
DT40 TDP1 no CPT – qHTS for Inhibitors of human tyrosyl-DNA phosphodiesterase 1 (TDP1): qHTS in cells in absence of CPT | DT40 Tdp1-/- hTDP1 cells, no CPT, ATP luminescence, 48 h | Potency, µM (highest dose often 46.2 µM), for the others: top-dose activity change, negative = growth inhibition, hits mostly inhibitors | 420,000 compounds, 15% hits | AID 686978, 2013; note: potency is the fitted concentration of half-maximal effect; nearly all actives have a fitted effect of over 55% in size
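Luminescent ATP content (CellTiter-Glo) served as the growth readout. Knockout chicken DT40 cells expressing human TDP1 were exposed to compounds without camptothecin for a minimum 48 hr at 37 °C.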
DT40 TDP1 CPT – DT40-hTDP1 cell growth loss with CPT; Potency, µM (top dose mostly 46.2 µM), for the others: at the top dose activity change, negative = growth inhibition, actives largely listed as inhibitors; chicken DT40 Tdp1-/-;hTDP1 cells + 20 nM CPT, ATP luminescence, 48 h; 420,000 compounds, 12% hits; note: potency is the fitted concentration of half-maximal effect; nearly all actives have a fitted effect of over 55% in size
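Chicken DT40 Tdp1-/- cells stably complemented with human TDP1 were seeded at 400 cells/well in medium containing 20 nM camptothecin, exposed to pin-transferred compounds, and grown at 37 °C for at least 48 hr. Viability was read as ATP luminescence.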
IL-1B inflam inh – blocks inflammasome-driven IL-1 beta release; activity change, % at 57.5 µM; THP-1 LPS/ATP IL-1B secretion, AlphaLISA, 16 h; hits give low values; AID 743279; 360,000 compounds, 4.7% hits; in the data active = activity change below about -50%; inconclusive = mostly about -30% to -49%
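THP-1 cells pretreated 1 hr with compounds (up to 57.5 uM final), then stimulated with LPS (250 ng/mL final) plus ATP (1.25 mM final); secreted IL-1B measured by AlphaLISA after 16 hr, decreased signal indicating inhibition.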
Starred values were filed as active, the others as inactive; ? = inconclusive; . = not tested or not shown; [ ] = dose if it differs, or a comment. Sampled rows, rich in hits. Any-hit rate of the full collection: about 19%. Unless noted, calls come from the whole dose curve; as a rule, active = well fitted curve in the direction sought with a large enough effect; inconclusive = small, poorly fitted or top-dose-only effect, or another doubt; inactive = no such curve, though single readings can be large; an effect the other way counts as inactive or inconclusive. Unless noted, % is set by controls: 0 for no effect and ±100 for the full control effect.

SMILES	HT1080 IDH1KD tx	HT1080-NT tox	DT40 TDP1 no CPT	DT40 TDP1 CPT	IL-1B inflam inh
O=C(NCc1ccccn1)C(C(=O)c1cccc([N+](=O)[O-])c1)n1cc(Cl)ccc1=O (stereo unspecified)	7.6%	-0.8%	0.7%	-15.3%	0.0
O=C(NC(=S)Nc1cc(-c2nc3ccccc3[nH]2)ccc1Cl)c1ccc2c(c1)OCO2	?	-17.2%	3.66µM*	5.17µM*	-22.2
O=C(CCCn1c(=O)[nH]c2ccccc2c1=O)NCCSCc1ccccc1	0.0%	-22.6%	-25.0%	-21.1%	20.5
CC1=CC(C)(C)NC(=S)N1c1cccc2ccccc12	0.6%	5.6%	25.9µM*	?	0.0
O=C(CC(=O)N1CCOCC1)N1CCOCC1	7.9%	17.1%	-8.3%	-3.0%	13.2
COc1cc(/C=C2\SC(=O)NC2=O)ccc1Oc1ccc([N+](=O)[O-])cc1[N+](=O)[O-]	?	-27.3%	16.4µM*	18.4µM*	0.0
COc1ccc(C(=O)/C=C/c2cc(C(=O)O)cc3c2OCOC3)c(O)c1	?	?	23.1µM*	?	-93.8*
CCCn1c(=N)c(C(=O)NC2CCCC2)cc2c(=O)n3cc(C)ccc3nc21	.	.	-1.4%	-21.9%	.
Cc1ccc(OCCNC(=O)c2cccc(S(=O)(=O)N3CCN(C)CC3)c2)cc1	0.4%	-3.8%	?	2.5%	-6.9
Cc1ccc(C2C3=C(NCCN=C3c3ccccc3)C(=O)N2c2ccccc2)cc1 (stereo unspecified)	?	11.2µM*	23.1µM*	20.6µM*	-63.4*
Cc1ccc(C(O)CN2C3=NCCN3c3ccccc32)cc1 (stereo unspecified)	2.1%	-1.4%	16.4µM*	23.1µM*	-9.9
O=C(Nc1ccc(N2CCCCC2)c(Cl)c1)c1ccc(N2CCOCC2)c([N+](=O)[O-])c1	-14.1%	0.6%	12.6µM*	18.4µM*	-13.0
COc1cc(NC(=O)CCCN2C(=O)CCn3nc(-c4cn(C)c5ccccc45)cc32)cc(OC)c1	.	.	18.4µM*	?	.
CC(C)c1ccc(N(C(=O)CNC(=O)c2ccco2)C(C(=O)NC2CCCC2)c2cccnc2)cc1 (stereo unspecified)	1.7%	0.5%	0.1%	-4.5%	-70.4*
O=C(O)c1c(-c2ccc(Cl)cc2)cn2ccccc12	10.4%	12.4%	-14.3%	3.4%	1.4
CC(OC(=O)c1cccs1)C(=O)Nc1nc(-c2ccccc2)cs1 (stereo unspecified)	-4.7%	20.1%	?	?	2.5
COc1ccccc1NC(=O)CSCc1cc(=O)c2cccc(Cl)c2[nH]1	.	.	-7.1%	-15.7%	.
Cc1ccc(NC(=O)C2(c3cccs3)CCOCC2)cc1Cl	.	.	?	25.9µM*	.
O=C(CCc1ccccc1)NNC(=O)Cc1ccccc1	17.2%	-10.0%	-8.0%	-3.2%	26.7
COc1cc(/C=C2/SC(=S)N(CC3CCCO3)C2=O)ccc1O (stereo unspecified)	0.8%	-8.3%	?	-19.2%	-73.9*
C[C@H](CO)N1C[C@H](C)[C@@H](CN(C)Cc2ccc(-c3ccccc3)cc2)Oc2c(NS(=O)(=O)c3cn(C)cn3)cccc2C1=O	4.7%	-19.2%	?	?	19.9
C[C@H](CO)N1C[C@H](C)[C@@H](CN(C)C)Oc2c(NC(=O)CCCCCC(=O)Nc3ccccc3N)cccc2C1=O	-0.8%	0.0%	?	18.4µM*	16.0
COc1cc2c(cc1OC)C(COc1ccc3c(C)cc(=O)oc3c1)N(C(=O)c1ccco1)CC2 (stereo unspecified)	5.5%	-7.1%	20.6µM*	?	-6.5
COc1ccc(Cc2nc3ccc(C(=O)NC(C)Cc4ncccc4C)cc3o2)cc1OC (stereo unspecified)	1.0%	1.5%	?	18.4µM*	-8.4
CCN(CC)S(=O)(=O)c1cccc(NC(=O)c2ccc(Sc3nncn3C)c([N+](=O)[O-])c2)c1	0.7%	5.1%	23.1µM*	16.4µM*	-9.0
SMILES	HT1080 IDH1KD tx	HT1080-NT tox	DT40 TDP1 no CPT	DT40 TDP1 CPT	IL-1B inflam inh
Cc1oc(-c2cccs2)nc1CNC[C@H]1O[C@@H](n2cnc(C(N)=O)n2)[C@H](O)[C@@H]1O	0.4%	-5.1%	-4.3%	-4.5%	-10.5
CCN(CC)c1cc2c(c3c1ccn3C)C1CCC2C1 (stereo unspecified)	0.6%	6.3%	?	25.9µM*	21.3
COc1ccc(/C=N/NC(=O)c2ccccc2F)cc1CN1CCN(c2ccc(F)cc2)CC1	-0.5%	-9.6%	?	-26.9%	-2.8
COc1ccc([C@H]2C[C@@H](n3cc(C4CC4)nn3)[C@H](O)CN2C(=O)c2cccs2)cc1	5.0%	13.9%	-15.9%	-14.3%	13.2
CCCCCCN1CCN(C2CN(Cc3cn(Cc4cc(C)cc(C)c4)nn3)S(=O)(=O)C2)CC1 (stereo unspecified)	?	?	16.4µM*	?	?
Cc1ccccc1NC(=O)COc1ccc2oc3c(c2c1)CCCC3	.	.	18.4µM*	16.4µM*	.
O=C(Nc1cccnc1)c1ccc(CN2CCc3ccccc3C2)cc1	-19.2%	0.5%	16.4µM*	?	0.2
Brc1ccccc1OCCCn1cnc2ccccc21	-2.4%	-12.2%	-26.4%	?	-24.7
CCN(CC)S(=O)(=O)c1cc(C(=O)Nc2ccc(Cl)cn2)ccc1C	-2.7%[9.24 µM]	-10.4%	16.4µM*	?	-54.5*
C[C@@H]1CC=C[C@H]2[C@H]1C(=O)N(Cc1ccccc1)[C@H]2c1ccc(-c2ccoc2)cc1F	-17.6%	?	?	?	10.9
CSc1cccc(NC(=O)CN(C)S(=O)(=O)c2ccc3c(c2)n(C)c(=O)c(=O)n3C)c1	.	.	-24.6%	-15.9%	.
CC(=O)c1cccc(NC(=O)N2CCCCCC2)c1	3.0%	7.4%	-0.8%	5.9%	7.7
COc1ccc(S(=O)(=O)N2CCCC(C(=O)NCC3CCCO3)C2)cc1OC (stereo unspecified)	-0.1%	15.6%	-0.1%	-1.4%	24.7
COC(=O)c1cc(NC(=O)Cc2cc(OC)c(OC)c(OC)c2)cc(C(=O)OC)c1	1.2%	-1.3%	-18.1%	0.3%	-25.0
O=S1(=O)CC(N2CCN(Cc3ccccc3F)CC2)CN1Cc1cn(Cc2cccc(Cl)c2)nn1 (stereo unspecified)	-9.3%	-3.0%	20.6µM*	?	-7.1
